This is part of a sample that, as a whole, favours compounds with a hit. Of some 83,000 tested, about 20% had one in any assay.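 Compound tested at a single concentration for 48 hours in 96-well plates; a percent growth value below 10 was scored as active.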 Activity calls are given as the source filed them.
System: MDA-MB-468 breast
Experiment: NCI-60 one-dose screen, 48 h (100 = growth as untreated, 0 = no growth, -100 = all killed)
Settings: 10 µM unless noted

| Compound | growth |
| --- | --- |
| O=C(Oc1ccc(CO[N+](=O)[O-])cc1)c1ccccc1 | -67.7% (active) |
| CCOC(=O)C1(Cc2ccccc2)CCN(Cc2cccc(OC)c2O)CC1 | -9.39% (active) |
| CCCCCCCCCCCCCCCC[N+]1(C)CCN(SN2CC[N+](C)(CCCCCCCCCCCCCCCC)CC2)CC1 | 52.2% (inactive) |
| COC(=O)[C@]12CC[C@@H](C(C)=O)[C@@H]1[C@H]1CC[C@@H]3[C@@]4(C)C/C(=C/c5cccnc5)C(=O)C(C)(C)[C@@H]4CC[C@@]3(C)[C@]1(C)CC2 | 55.7% (inactive) |
| CC(C)(C)c1ccc2oc(=O)n(SC(Cl)(Cl)Cl)c2c1 | 126% (inactive) |
| O=C(N/N=C\c1ccc([N+](=O)[O-])cc1)c1ccc2nc(-c3ccc(Br)cc3)[nH]c2c1 | -33% (active) |
| CO[C@@]12C=C[C@@]34CCC(=O)N3c3ccccc3[C@@H](O1)C4C2 | 108% (inactive) |
| Cc1cc(C(O)(c2ccc(Nc3ccccc3)cc2)c2ccc(Nc3ccc(S(=O)(=O)O)cc3)cc2)ccc1N (stereo not given) | -71.3% (active) |
| CN1CCN(c2ccc(/C=N/Nc3nc4ccccc4c(=O)n3-c3ccccc3)cc2)CC1 | 90.8% (inactive) |
| c1ccc(C2Cc3ccccc3C2=NC2CCCCC2)cc1 (stereo not given) | 111% (inactive) |
| O=C1OCC/C1=C\OCCCO/C=C1\CCOC1=O | 92.8% (inactive) |
| COc1ccc(/C=N/Nc2c3ccccc3nc3ccccc23)cc1 | 73.7% (inactive) |
| O=C(NNc1ccccc1)OCc1ccccc1 | 108% (inactive) |
| CCOC(=O)Nc1nccs1 | 120% (inactive) |
| COc1cc(-c2ccc3cc(OC)c(OC)c(OC)c3c2)cc(OC)c1OC | 31.6% (inactive) |
| Cc1nc2cccc(NCCCCC(=O)NO)c2c(=O)n1-c1ccccc1 | 54.6% (inactive) |
| O=C(Nc1ccc(N2CCCCC2)c(Cl)c1)c1ccc(Br)o1 | 89.7% (inactive) |
| CC(C)[C@H](CN)NC[C@H](C)NS(=O)(=O)c1ccc(C(C)(C)C)cc1 | 86.5% (inactive) |
| CCN(C(=O)c1ccc2c3c(cccc13)C=C2)c1ccccc1 | 84.3% (inactive) |
| Cc1ccc(C(=O)NC2c3ccccc3Oc3ccccc32)cc1 | 41.8% (inactive) |

| Compound | growth |
| --- | --- |
| O=C1Nc2ccccc2C1(c1c[nH]c2ccccc12)c1c[nH]c2ccccc12 | -23.3% (active) |
| COc1ccc(-c2cc(-c3ccc(Cl)cc3)nc(SCCCC(=O)NO)n2)cc1OC | -55.5% (active) |
| COc1ccc(C/C(C)=C(/c2ccc(OCCN3CCCCCC3)cc2)c2ccc(OC(=O)NCc3ccccc3)cc2)cc1 | 83% (inactive) |
| CC1(C)NCCC[C@]2(C)[C@H]3CC[C@@H]4[C@H]5[C@H](C(=O)/C=C/c6ccccn6)CC[C@]5(CO)CC[C@@]4(C)[C@]3(C)CC[C@@H]12 | 5.83% (active) |
| COc1ccc(C2CC(c3ccc(OC)c(OC)c3)=NN2C(=O)c2cc(OC)c(OC)c(OC)c2)c(OC)c1 (stereo not given) | 53.6% (inactive) |
| O=C(NCCO)Nc1ccc(-c2nc(N3CCOCC3)c3cccn3n2)cc1 | -24.2% (active) |
| O=C1NC(=O)C(CSc2ccccc2)(c2ccccc2)N1 (stereo not given) | 105% (inactive) |
| CC(C)C(=O)Nc1ccc([N+](=O)[O-])c(C(F)(F)F)c1 | 61.7% (inactive) |
| CCNCCNc1cc(-c2ccc(C(F)(F)F)cc2)c(C#N)c2nc3ccccc3n12 | -73.6% (active) |
| CCN(CC)CCn1c2ccc(OC)cc2c2sc3cc(OC)ccc3c(=O)c21 | 14.5% (inactive) |
| Cc1cc(=O)cc(C)n1-c1ccccc1 | 100% (inactive) |
| O=S(=O)(O)c1cnccn1 | 105% (inactive) |
| O=C1C=CC(Nc2ccccc2[N+](=O)[O-])C1Nc1ccccc1[N+](=O)[O-] (stereo not given) | -97.4% (active) |
| Fc1ccc(NCc2nnc(-c3ccc(Cl)cc3)o2)cc1 | 56.9% (inactive) |
| CCN(C(=O)c1cc2ncccc2[nH]1)[C@H]1CCC[C@@H](NCc2cccc(F)c2)C1 | 107% (inactive) |
| CC1(C)CC[C@]2(C(=O)N3CCOCC3)CC[C@]3(C)C(=CC[C@@H]4[C@@]5(C)C/C(=C/c6ccco6)C(=O)C(C)(C)[C@@H]5CC[C@]43C)[C@@H]2C1 | 82.3% (inactive) |
| c1cnc2ccc3ncccc3c2c1 | 122% (inactive) |
| Cc1ccc2c(n1)C(=O)C(Cl)=C(Nc1cccc(C(=O)OC(C)(C)C)c1)C2=O | -57.7% (active) |
| O=C(Nc1cccc2cccnc12)c1cc(C(=O)c2ccc(Cl)cc2)n2ccc(-c3ccncc3)cc12 | 108% (inactive) |
| O=C1NN(C(=O)c2ccccc2)C(c2ccc(Cl)c(Cl)c2)=C/C1=C\c1ccccc1[N+](=O)[O-] | 53.9% [6.75 µM] (inactive) |

Source: PubChem BioAssay (NCI)
